Assay results as given in PubChem BioAssay (EPA / NIEHS).
Inconclusive results are not listed. Active and inactive are the calls of the source. The calls were made as follows, unless noted: active = hit-call score of the fitted dose curve at least 0.9, where 1 is the maximum; inconclusive = response in the unintended direction; inactive = score below 0.9.

What was measured:
[1] = read-out: Cytochrome P450 3A4 (Homo sapiens) (UniProt P08684); assay: CLD_CYP3A4_24hr: CellzDirect (CLD) Gene Expression Assay for xenobiotic metabolism (CYP3A4) at 24 hours (AID 2283689)
Outline: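 CYP3A4 mRNA induction read by quantitative nuclease protection (chemiluminescence) 24 hr after dosing. Cultured human hepatocytes (two donor preparations) treated daily, vehicle 0.2% DMSO; phase-contrast morphology annotates cytotoxicity.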

[2] = read-out: sulfotransferase (SULT2A), SULT2A1 (gene 6822); assay: CLD_SULT2A_24hr: CellzDirect (CLD) Gene Expression Assay for sulfotransferase (SULT2A) at 24 hours (AID 2283694)
Outline: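 mRNA is measured by qNPA: probe hybridisation, S1 nuclease digestion, chemiluminescence, in lysates from human primary hepatocytes harvested 24 h after daily dosing. Vehicle was 0.2% DMSO. Phase-contrast microscopy flagged cytotoxicity (yes/no).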

[3] = read-out: ABC Transporter (ABCB1), ABCB1 (gene 5243); assay: CLD_ABCB1_48hr: CellzDirect (CLD) Gene Expression Assay for ABC Transporter (ABCB1) at 48 hours (AID 2283695)
Outline: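 ABCB1 mRNA was measured by quantitative nuclease protection assay (chemiluminescence) 48 h after dosing. Human hepatocyte cultures from two separate donors received fresh dosing solutions daily for two days, with 0.2% DMSO as vehicle. Positive-direction fit against DMSO.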

[4] = read-out: xenobiotic metabolism (CYP1A2), CYP1A2 (gene 1544); assay: CLD_CYP1A2_48hr: CellzDirect (CLD) Gene Expression Assay for xenobiotic metabolism (CYP1A2) at 48 hours (AID 2283703)
Outline: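 Cytotoxicity was flagged yes/no from morphology, while CYP1A2 transcript induction was detected by qNPA chemiluminescence after a 48-hour exposure. Human primary hepatocyte cultures from separate donors received fresh dosing solutions daily over two days, with 0.2% DMSO as vehicle and baseline.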

[5] = read-out: Broad substrate specificity ATP-binding cassette transporter ABCG2 (Homo sapiens) (UniProt Q9UNQ0); assay: CLD_ABCG2_48hr: CellzDirect (CLD) Gene Expression Assay for ABC Transporter (ABCG2) at 48 hours (AID 2283704);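 as to AC50: potency for induction of ABCG2 mRNA above the DMSO baseline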
Outline: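 ABCG2 transcript measured at 48 h by quantitative nuclease protection (chemiluminescent) and fitted for increase relative to 0.2% DMSO. Hepatocyte cultures from separate donors got fresh compound daily over two days; morphology annotated cytotoxicity.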

[6] = STM_H9_OrnithineISnorm_perc: Stemina devTOX quickPredict H9 human embryonic stem cell (hESC)-based Assay for Ornithine (ORN) Metabolite Biomarker, Normalized (AID 2283712; active = hit-call score of the fitted dose curve at least 0.9, where 1 is the maximum; inactive = score below 0.9;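 also: ornithine released into spent medium during last day measured by mass spectrometry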)
Outline: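 Metabolite endpoint from spent media of pluripotent H9 cells treated 72 h with daily re-feeding; ornithine measured by UPLC-HRMS against its 13C spike-in and referenced to the median 0.1% DMSO vehicle response.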

[7] = STM_H9_CystineISnorm_perc: Stemina devTOX quickPredict H9 human embryonic stem cell (hESC)-based Assay for Cystine (CYSS) Metabolite Biomarker, Normalized (AID 2283713; active = hit-call score of the fitted dose curve at least 0.9, where 1 is the maximum; inactive = score below 0.9)
Outline: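 Normalized cystine level in conditioned medium from the final 24h of a 72h treatment of pluripotent H9 cells (daily media and compound renewal). Quantified by UPLC-HRMS with C13-labeled internal standard; scaled to median of 0.1% DMSO vehicle wells.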

[8] = Tanguay_ZF_120hpf_ActivityScore_legacy: (Legacy) Oregon State University Tanguay Lab 120 Hour Post-fertilization zebrafish Assay Score for Activity (AID 2283742);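 as to AC50: dechorionated Tropical 5D wild-type zebrafish embryos held singly per well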
Outline: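 Dechorionated 5D embryos, one per well, static exposure 6–120 hpf, 28C, sealed and dark; final DMSO 0.64% (vol/vol). Brightfield binary scoring of mortality plus 18 endpoints; gain-of-signal fit versus DMSO baseline.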

[9] = read-out: Cytochrome P450 2B6 (Homo sapiens) (UniProt P20813); assay: CLD_CYP2B6_48hr: CellzDirect (CLD) Gene Expression Assay for xenobiotic metabolism (CYP2B6) at 48 hours (AID 2283699);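 also: actives raise transcript level above DMSO so potency reflects induction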
Outline: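 CYP2B6 transcript induction, read by quantitative nuclease protection (S1 digestion, chemiluminescent detection) 48 h after dosing, is fitted upward against 0.2% DMSO. Cultured human liver primary cells, two donor preparations, received fresh chemical daily over multiple concentrations.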

[10] = read-out: organic anion transporter (SLCO1B1), SLCO1B1 (gene 10599); assay: CLD_SLCO1B1_48hr: CellzDirect (CLD) Gene Expression Assay for organic anion transporter (SLCO1B1) at 48 hours (AID 2283707)
Outline: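 SLCO1B1 transcript quantified by qNPA with chemiluminescent readout after 48 h of once-daily chemical exposure. Cultured human primary hepatocytes came from two donors, with 0.2% DMSO vehicle; positive-direction fitting against DMSO, cytotoxicity flagged by morphology.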

[11] = CEETOX_H295R_MTT_cell_viability: Viability Assessment in the CeeTox HT-H295R MTT Assay (AID 2283718; active = hit-call score of the fitted dose curve at least 0.9, where 1 is the maximum; inactive = score below 0.9)
Outline: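 Human H295R adrenal cells, prestimulated 48 h with 10 uM forskolin, were exposed 48 h to chemicals in 0.1% DMSO. Viability was measured in the same wells by MTT (0.5 mg/ml, 4 h, 37 C), absorbance 570/650 nm, as percent of controls.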

[12] = read-out: alkyl and aryl transferase (GSTA2), GSTA2 (gene 2939); assay: CLD_GSTA2_48hr: CellzDirect (CLD) Gene Expression Assay for alkyl and aryl transferase (GSTA2) at 48 hours (AID 2283708);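 also: active means mRNA induction above DMSO vehicle baseline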
Outline: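 GSTA2 mRNA quantified by qNPA chemiluminescence in human primary hepatocyte lysates after 48 h of daily fresh chemical dosing. Increases fitted against 0.2% DMSO vehicle baseline; cytotoxicity from morphology annotated yes/no.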

[13] = read-out: glucuronosyltransferase (UGT1A1), UGT1A1 (gene 54658); assay: CLD_UGT1A1_24hr: CellzDirect (CLD) Gene Expression Assay for glucuronosyltransferase (UGT1A1) at 24 hours (AID 2283696)
Outline: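 UGT1A1 transcript induction was measured by quantitative nuclease protection assay (chemiluminescence) in human hepatocyte cultures 24 h after daily fresh dosing, with 0.2% DMSO as vehicle and baseline.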

[14] = read-out: Cytochrome P450 3A4 (Homo sapiens) (UniProt P08684); assay: CLD_CYP3A4_48hr: CellzDirect (CLD) Gene Expression Assay for xenobiotic metabolism (CYP3A4) at 48 hours (AID 2283698)
Outline: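 CYP3A4 induction read by qNPA chemiluminescence after 48 h, with fresh dosing solutions on consecutive days, in cultured human hepatocytes (two donors). Vehicle 0.2% DMSO as baseline; microscopy-based cytotoxicity annotated yes/no alongside data.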

[15] = read-out: xenobiotic metabolism (CYP1A1), CYP1A1 (gene 1543); assay: CLD_CYP1A1_48hr: CellzDirect (CLD) Gene Expression Assay for xenobiotic metabolism (CYP1A1) at 48 hours (AID 2283705)
Outline: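 CYP1A1 transcript measured by quantitative nuclease protection (chemiluminescent) 48 h after two daily treatments of human hepatocyte cultures, versus 0.2% DMSO. Morphology-based cytotoxicity flags accompany data; two donor preparations used.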

[16] = read-out: glucuronosyltransferase (UGT1A1), UGT1A1 (gene 54658); assay: CLD_UGT1A1_48hr: CellzDirect (CLD) Gene Expression Assay for glucuronosyltransferase (UGT1A1) at 48 hours (AID 2283709);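 also: actives increase expression relative to DMSO so potency refers to induction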
Outline: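 Quantitative nuclease protection assay (chemiluminescent) for UGT1A1 mRNA at 48 h in human hepatocyte cultures from two donors, redosed daily with fresh solutions. Induction fitted relative to 0.2% DMSO; phase-contrast morphology annotated cytotoxicity.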

[17] = read-out: alkyl and aryl transferase (GSTA2), GSTA2 (gene 2939); assay: CLD_GSTA2_24hr: CellzDirect (CLD) Gene Expression Assay for alkyl and aryl transferase (GSTA2) at 24 hours (AID 2283693)
Outline: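 GSTA2 transcript levels were quantified by quantitative nuclease protection assay in primary human hepatocytes 24 h after daily dosing with fresh solutions at multiple concentrations; 0.2% DMSO vehicle as baseline, cytotoxicity flagged morphologically.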

[18] = read-out: sulfotransferase (SULT2A), SULT2A1 (gene 6822); assay: CLD_SULT2A_48hr: CellzDirect (CLD) Gene Expression Assay for sulfotransferase (SULT2A) at 48 hours (AID 2283710);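 also: hits raise SULT2A1 transcript above the 0.2% DMSO vehicle baseline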
Outline: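 SULT2A1 transcript measured by qNPA chemiluminescence in human primary hepatocyte cultures after 48 h, with fresh dosing solutions on two consecutive days; gain-of-signal fitting against 0.2% DMSO vehicle; cytotoxicity annotated from phase-contrast morphology.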

[19] = STM_H9_OrnCyssISnorm_ratio: Stemina devTOX quickPredict H9 human embryonic stem cell (hESC)-based Assay for Ornithine (ORN):Cystine (CYSS) Ratio (AID 2283714)
Outline: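 UPLC-HRMS of spent media: ORN/CYSS ratio of internal-standard-normalized percentages, DMSO (0.1%) baseline. Pluripotent H9 hESCs, 72h exposure, daily re-dosing with fresh media; last 24h media collected.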

[20] = read-out: xenobiotic metabolism (CYP2C9), CYP2C9 (gene 1559); assay: CLD_CYP2C9_48hr: CellzDirect (CLD) Gene Expression Assay for xenobiotic metabolism (CYP1A2) at 48 hours (AID 2283701; active = hit-call score of the fitted dose curve at least 0.9, where 1 is the maximum; inactive = score below 0.9)
Outline: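 mRNA level measured by quantitative nuclease protection (S1 digestion, chemiluminescent detection) in lysates of human primary hepatocytes exposed 48 h with daily re-dosing. Induction fitted positively versus 0.2% DMSO; morphology-based cytotoxicity flagged yes/no.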

Measured: AC50

Broad substrate specificity ATP-binding cassette transporter ABCG2 (Homo sapiens), sequence (Q9UNQ0 whole entry, looked up): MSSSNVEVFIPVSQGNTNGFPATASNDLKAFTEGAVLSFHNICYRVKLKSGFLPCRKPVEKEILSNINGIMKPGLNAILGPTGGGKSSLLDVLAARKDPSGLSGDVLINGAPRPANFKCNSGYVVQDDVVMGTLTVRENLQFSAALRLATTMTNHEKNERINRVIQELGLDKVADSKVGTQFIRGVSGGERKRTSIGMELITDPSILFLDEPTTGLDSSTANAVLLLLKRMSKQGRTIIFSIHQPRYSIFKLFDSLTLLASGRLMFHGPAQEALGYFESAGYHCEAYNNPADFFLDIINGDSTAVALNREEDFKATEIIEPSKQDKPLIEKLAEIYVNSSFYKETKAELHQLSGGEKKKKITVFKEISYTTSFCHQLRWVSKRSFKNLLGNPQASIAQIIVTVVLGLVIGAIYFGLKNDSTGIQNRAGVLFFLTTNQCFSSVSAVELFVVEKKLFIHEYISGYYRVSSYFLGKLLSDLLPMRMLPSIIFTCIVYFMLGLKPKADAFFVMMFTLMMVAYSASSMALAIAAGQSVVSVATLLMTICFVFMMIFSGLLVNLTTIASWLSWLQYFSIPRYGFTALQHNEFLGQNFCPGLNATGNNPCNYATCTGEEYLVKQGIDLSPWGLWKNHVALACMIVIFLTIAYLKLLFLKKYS
Cytochrome P450 3A4 (Homo sapiens), sequence (P08684 whole entry, looked up): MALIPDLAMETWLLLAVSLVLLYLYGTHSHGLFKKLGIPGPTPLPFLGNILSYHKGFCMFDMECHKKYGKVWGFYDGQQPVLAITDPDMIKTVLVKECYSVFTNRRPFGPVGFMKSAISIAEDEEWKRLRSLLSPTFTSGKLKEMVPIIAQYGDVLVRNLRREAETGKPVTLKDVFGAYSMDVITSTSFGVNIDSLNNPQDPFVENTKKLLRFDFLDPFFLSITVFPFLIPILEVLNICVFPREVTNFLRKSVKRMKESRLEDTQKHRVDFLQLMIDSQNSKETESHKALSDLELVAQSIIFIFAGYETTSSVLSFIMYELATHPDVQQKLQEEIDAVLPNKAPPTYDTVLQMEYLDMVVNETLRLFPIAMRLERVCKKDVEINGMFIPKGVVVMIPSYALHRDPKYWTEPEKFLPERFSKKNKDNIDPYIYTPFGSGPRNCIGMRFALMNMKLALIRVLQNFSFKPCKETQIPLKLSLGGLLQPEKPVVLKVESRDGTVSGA

CC1=NNC(=O)N(/N=C/c2cccnc2)C1
active: [4] 8.29 µM
inactive: [1] | [2] | [3] | [5] | [6] | [7] | [8]

CCCCN(CC)c1c([N+](=O)[O-])cc(C(F)(F)F)cc1[N+](=O)[O-]
inactive: [2] | [5] | [10] | [11] | [8]
active: [1] 6.35 µM | [9] 4.17 µM | [4] 5.9 µM

CCc1cnc(C2=NC(C)(C(C)C)C(=O)N2)c(C(=O)O)c1 (stereo not given)
inactive: [1] | [4] | [5] | [10] | [12] | [8]

COc1cccc(C(=O)NN(C(=O)c2cc(C)cc(C)c2)C(C)(C)C)c1C
active: [13] 4.26 µM | [14] 1.42 µM | [4] 20 µM | [15] 10.1 µM | [16] 8.82 µM
inactive: [2] | [9] | [10] | [11] | [8]

Cc1ccn2nc(S(=O)(=O)Nc3c(F)cccc3F)nc2n1
active: [14] 3.97 µM
not listed: [3] | [12] | [15] | [17] | [18] | [19] | [20]
inactive: all other assays above

CCOC(=O)COc1cc(-c2nn(C)c(OC(F)F)c2Cl)c(F)cc1Cl
inactive: [2] | [3] | [4] | [11] | [8]
active: [1] 20 µM | [9] 13.5 µM

FC(F)C(F)(F)OCC(Cn1cncn1)c1ccc(Cl)cc1Cl (stereo not given)
active: [1] 0.949 µM | [9] 0.321 µM | [4] 1.27 µM | [8] 0.00154 µM
inactive: [17] | [2] | [13] | [5] | [6] | [7] | [11]

CNc1cnn(-c2cccc(C(F)(F)F)c2)c(=O)c1Cl
inactive: [2] | [18] | [6] | [7] | [19] | [11] | [8]
active: [1] 5.8 µM | [9] 3.19 µM | [4] 5.39 µM

CCCCOC(=O)[C@@H](C)Oc1ccc(Oc2ccc(C#N)cc2F)cc1
inactive: [2] | [13] | [9] | [4] | [5] | [18] | [8]
active: [6] 85.7 µM | [7] 77.7 µM | [19] 84.8 µM

CC(=NC#N)N(C)Cc1ccc(Cl)nc1
inactive: [2] | [3] | [9] | [4] | [10] | [16] | [8]

CC(C1CC1)C(O)(Cn1cncn1)c1ccc(Cl)cc1 (stereo not given)
active: [1] 3.78 µM | [9] 2.42 µM | [20] 91.1 nM | [4] 5.01 µM | [6] 50 µM | [7] 83 µM | [19] 77.4 µM | [8] 26.2 µM
inactive: [2] | [13] | [5] | [15] | [12] | [11]

CCCOCC(=Nc1ccc(Cl)cc1C(F)(F)F)n1ccnc1
active: [14] 1.89 µM | [4] 0.687 µM | [5] 20 µM | [15] 6.01 µM
inactive: [17] | [3] | [9] | [11] | [8]

Nc1c(Cl)cc([N+](=O)[O-])cc1Cl
inactive: [2] | [13] | [10] | [16]
active: [9] 6.25 µM | [4] 4.29 µM | [8] 93.6 µM

CCCSP(=O)(OCC)Oc1ccc(Br)cc1Cl (stereo not given)
inactive: [5] | [10] | [11] | [8]
active: [1] 20 µM | [13] 20 µM | [9] 3.63 µM | [4] 4.26 µM

CCOP(=S)(OCC)Oc1ccc([N+](=O)[O-])cc1
inactive: [2] | [13] | [11] | [8]
active: [1] 5.25 µM | [9] 1.13 µM | [4] 2.97 µM | [15] 3.61 µM

COc1cc(OC)nc(Sc2cccc(Cl)c2C(=O)O)n1
active: [1] 20 µM
inactive: [2] | [13] | [9] | [4] | [5] | [10] | [16] | [8]
